Mcl-1 Bim block = disrupts Bim peptide binding to human Mcl-1. Bead-based flow cytometry, Bim peptide-Mcl-1 binding. actives 0.1% (n = 190,000). inhibition, % at 10 µM. Q07820. AID 1009; in the data active = inhibition above about 40%;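 also: 0% = no compound tracer wells and 100% = peptide blocker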
Mcl1-Bid inh = Mcl-1/Bid interaction inhibition; Q07820; TR-FRET Mcl-1/Bid-Dy647 peptide binding, 1536-well; inhibition, % at 21.7 µM; actives 0.97% (n = 220,000); AID 1021;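 active = compounds that cut the binding signal by more than half at the single screening dose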;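 also: His-tagged Mcl-1 with europium anti-His antibody binding Bid BH3 peptide; 0% = Mcl-1 plus peptide wells and 100% = peptide-only wells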
Mcl1-Noxa inh = disrupts binding of human Mcl-1 to Noxa peptide. TR-FRET Mcl-1/Noxa peptide binding, 2 h. inhibition, % at 21.7 µM. Q07820. actives 1.5% (n = 220,000);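 active = compounds that cut the protein-peptide binding signal by more than 50% relative to plate controls in a single-dose test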;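 also: His-tagged Mcl-1 with rhodamine Noxa BH3 peptide and terbium anti-His antibody; 0% = Mcl-1 plus Noxa peptide wells and 100% = peptide-only wells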
MCL1 BIM primary = disrupts human MCL1 binding to BIM-BH3 peptide. GST-MCL1 / FITC-Bim-BH3 fluorescence polarization. inhibition, % at 10.9 µM. actives 0.68% (n = 320,000);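 active = inhibition above the mean inhibition of all tested compounds plus 3 SD, set per campaign, cut at about 40% in these data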;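 also: 0% = DMSO wells and 100% = unlabeled Bim-BH3 peptide control; higher means more loss of mP so more displacement of Bim peptide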
Bcl-xL primary = Bcl-xL (human) inhibition; Q07817; GST-Bcl-xL / FITC-Bim BH3 peptide fluorescence polarization; inhibition, % at 10.9 µM; actives 0.7% (n = 320,000);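 active = inhibition above the mean of all tested compounds plus 3 SD, cutoff set per campaign, cut at about 30% in these data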;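 also: 0% = DMSO wells and 100% = unlabeled Bim-BH3 peptide competitor; inhibitors lower millipolarization by displacing the labeled peptide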
Target sequence (Q07817 whole entry, looked up): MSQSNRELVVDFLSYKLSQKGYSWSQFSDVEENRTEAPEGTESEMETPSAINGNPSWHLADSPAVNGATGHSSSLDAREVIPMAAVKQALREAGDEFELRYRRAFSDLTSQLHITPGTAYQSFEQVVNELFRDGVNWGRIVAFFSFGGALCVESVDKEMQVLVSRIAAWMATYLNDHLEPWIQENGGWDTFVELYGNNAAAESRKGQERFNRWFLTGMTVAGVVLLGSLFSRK
GLD-1 RNA inh = GLD-1-TGE RNA interaction inhibition (C. elegans) | AID 2280 | actives 0.44% (n = 320,000) | inhibition, % at 5.96 µM | purified GLD-1 + fluorescein TGE RNA, fluorescence polarization | Q17339;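 active = percent inhibition above a per-plate cutoff, the plate mean of test compounds plus 3 SD, cut at about 30% in these data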;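 also: 0% = DMSO wells with GLD-1 and probe and 100% = wells lacking GLD-1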
Target sequence (Q17339 whole entry, looked up): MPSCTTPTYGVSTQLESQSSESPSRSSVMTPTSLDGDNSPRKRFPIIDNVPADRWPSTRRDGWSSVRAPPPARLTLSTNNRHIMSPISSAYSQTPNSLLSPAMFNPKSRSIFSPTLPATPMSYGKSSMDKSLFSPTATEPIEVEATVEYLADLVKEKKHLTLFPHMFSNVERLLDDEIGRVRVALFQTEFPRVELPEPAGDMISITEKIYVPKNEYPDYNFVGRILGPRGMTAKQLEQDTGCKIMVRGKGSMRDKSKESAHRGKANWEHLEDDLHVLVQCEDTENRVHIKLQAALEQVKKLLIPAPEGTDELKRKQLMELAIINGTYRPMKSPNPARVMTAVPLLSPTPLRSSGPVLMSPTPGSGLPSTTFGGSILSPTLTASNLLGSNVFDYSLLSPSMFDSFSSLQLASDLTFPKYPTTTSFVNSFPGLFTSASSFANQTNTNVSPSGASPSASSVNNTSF
Numbers without * were called inactive; nt = no result given. Rows were chosen to be rich in hits. Some 2.3% of all compounds tested hit in one or more screens of this group.

SMILES	Mcl-1 Bim block	Mcl1-Bid inh	Mcl1-Noxa inh	MCL1 BIM primary	Bcl-xL primary	GLD-1 RNA inh
Cc1ccc(S(=O)(=O)NCCC(=O)Nc2ncccc2O)cc1C	nt	nt	nt	1.8	6.4	-0.7
O=C(/C=C/c1ccco1)c1ccc(NC(=O)C23CC4CC(CC(C4)C2)C3)cc1	-4.0	30.9	60.1*	-8.9	-2.6	-7.5
COc1ccc(CC(=O)Nc2ccc(N3CCCC3)c(C)c2)cc1	nt	nt	nt	2.2	2.6	-10.8
Cc1ccccc1CC(=O)N1CC(C)OC(C)C1 (stereo not drawn)	nt	nt	nt	-1.4	3.1	10.9
O=C(C[n+]1ccccc1)N/N=C/c1ccc(Cl)cc1	nt	nt	nt	-4.3	-1.5	4.1
Cc1ccc(Nc2nc(N)c(C#N)c(CC#N)c2C#N)cc1	1.0	-22.9	12.5	2.3	0.5	-2.3
Oc1cc2c(cc1C(c1ccc(Cl)c(Cl)c1)N1CCCC1)OCO2 (stereo not drawn)	-3.0	94.4*	91.9*	nt	nt	nt
O=S(=O)(c1cccc(-n2cnnn2)c1)N1CCOCC1	1.0	-10.2	-9.4	2.9	-1.8	0.1
Cn1cnc(S(=O)(=O)NCc2ccc(Br)cc2)c1	nt	nt	nt	0.3	-0.8	2.7
CC1=C(C(N)=O)C(c2ccc(Br)cc2)n2nc(CCCO)nc2N1 (stereo not drawn)	nt	nt	nt	-29.4	-22.7	-41.4
CC(=O)Nc1ccc(Cl)c(C(N)=O)c1	-2.0	13.8	24.2	-2.2	-2.1	3.8
O=C(NNC(=S)NC(=O)c1sc2ccccc2c1Cl)c1ccc(Cl)cc1	-4.0	39.6	53.4*	28.0	13.1	-7.3
O=C(/C=C/N1CCOCC1)c1cc2ccccc2o1	2.0	74.6*	5.7	-17.6	-16.2	-25.4
O=C(/C=C/N1CCOCC1)c1coc2ccccc12	-1.0	71.1*	-3.0	-22.2	-21.3	-29.9
C=CCc1ccccc1OCCNCCCOC	0.0	84.3*	18.3	3.5	3.9	-2.4
COc1cccc2c1c(NC(=O)Nc1ccc(F)cc1F)nn2C	nt	67.0*	5.1	-5.0	-3.9	0.3
Cc1ccc(C)c(NC(=O)Nc2ccc3c(c2)OCO3)c1	nt	nt	nt	1.0	2.2	2.7
O=C(CCCN1C(=O)/C(=C\c2cccs2)SC1=S)Nc1ccc(O)cc1C(=O)O	nt	nt	nt	19.2	16.9	-3.3
COc1ccc(-c2nnc(N)s2)cc1	-7.0	-21.1	3.6	8.7	0.7	3.8
O=C(N/N=C/c1cccc([N+](=O)[O-])c1)c1cccs1	71.0*	6.6	16.2	-0.2	-1.1	-2.2
CN(C)c1ccc(/C=N/NC(=O)c2ccc(NC(=O)c3ccccc3)cc2)cc1	nt	-77.0	31.4	33.1	32.1*	16.5
O=C(NC1CCCCC1)c1cccc2c1C(=O)c1ccc(N3CCCC3)cc1S2(=O)=O	nt	nt	nt	nt	nt	31.8*
Cc1ccc(C(=O)OCC(=O)Nc2ccc3c(c2)OCO3)cc1S(=O)(=O)N1CCOCC1	-3.0	-44.0	10.6	-4.8	2.1	2.6
COc1ccc(CCNC(=O)C(NS(=O)(=O)c2cccc3nsnc23)C(C)C)cc1OC (stereo not drawn)	nt	nt	nt	-0.2	7.8	3.2
CCOC(=O)c1ccc(NC(=O)CC2S/C(=N/N=C/c3c[nH]c4ccccc34)NC2=O)cc1 (stereo not drawn)	nt	62.5*	61.2*	0.2	0.5	2.5
SMILES	Mcl-1 Bim block	Mcl1-Bid inh	Mcl1-Noxa inh	MCL1 BIM primary	Bcl-xL primary	GLD-1 RNA inh
O=C(OCC#CCSc1nc2ccccc2s1)c1ccco1	0.0	-22.0	66.5*	7.8	0.7	11.2
CCN(CC)c1ccc(NC(=O)Cn2cc3c(n2)CCC(C)C3)c(C)c1 (stereo not drawn)	2.0	-9.1	60.7*	-0.8	-0.2	5.3
COCCNc1nc(-c2cc(C)n(CCc3ccc(OC)cc3)c2C)cs1	1.0	-2.5	57.0*	22.0	32.6*	-0.9
NS(=O)(=O)c1cccc(C(=O)NC2CCSc3ccccc32)c1 (stereo not drawn)	nt	nt	nt	6.0	2.2	13.5
COc1cc(NS(=O)(=O)c2ccc(NC(=S)NC(=O)c3sc4cc(F)ccc4c3Cl)cc2)nc(OC)n1	-16.0	32.6	87.8*	8.0	11.0	-2.5
CCOc1ccc(C(Nc2cccnc2)c2cc(Cl)c3cccnc3c2O)cc1 (stereo not drawn)	-5.0	95.0*	96.0*	28.3	17.2	-6.2
CCCn1c(SCC(=O)N(CC)CC)nnc1-c1ccncc1	0.0	-37.9	-10.2	0.3	-0.9	1.8
OCC[C@@H]1C[C@H](O)[C@@H](O)[C@@]2(Cc3ccccc3O2)O1	nt	nt	nt	3.9	3.7	2.7
O=S(=O)(Nc1ncccn1)c1ccc(NC(=S)Nc2ccccc2Cl)cc1	nt	-35.2	9.3	10.8	5.6	1.9
CCOc1ccc(CN(C)C(=O)c2cc(S(=O)(=O)N3CCCC3)ccc2C)cc1	nt	nt	nt	4.3	4.1	2.9
COc1ccc(/C=N/NC(=O)c2nn(-c3ccc(Cl)cc3)c(=O)c3c(N)scc23)cc1	0.0	-17.1	57.2*	32.6	22.1	10.8
COc1ccc(Cc2nc(-c3ccc(Br)cc3)no2)cc1	1.0	-5.7	57.7*	-4.6	0.3	0.9
COC(=O)c1c(NC(=O)CC2Nc3cc(C)c(C)cc3NC2=O)sc(C)c1C (stereo not drawn)	-4.0	61.5*	64.2*	-8.6	2.0	-9.7
Cc1ccc(C)n1-c1cccc(C(=O)O)c1	13.0	88.4*	98.9*	70.7*	25.7	14.4
COC(=O)c1ccccc1Nc1cc(C)nc2nc(C)nn12	-4.0	0.9	1.6	4.0	2.5	6.9
Cc1ccc(S(=O)(=O)N2CCCC2)cc1C(=O)NCC(C)(C)N1CCOCC1	nt	nt	nt	-1.2	-3.3	-0.1
Cc1ccc(NC(=O)c2cc(-c3ccco3)nc3ccccc23)cc1S(=O)(=O)N1CCOCC1	1.0	-39.6	66.3*	13.8	4.2	4.5
CCOc1ccc(CNC(=S)N/N=C\c2ccc([N+](=O)[O-])cc2)cc1	-7.0	45.4	54.0*	7.6	4.4	2.5
Cc1cc(C(F)F)n2nc(C(=O)Nc3sc4c(c3C(N)=O)CCC4)nc2n1	-12.0	-87.0	73.6*	29.7	12.0	0.8
Cc1ccc(N(C)C2=NC(=O)CS2)cc1Cl	nt	nt	nt	11.3	8.1	5.3
Cc1ccc(S(=O)(=O)Nc2ccc(N(C)C)cc2)cc1	0.0	-3.1	73.4*	9.7	5.2	-0.5
COc1ccc(C(O)(CCC(C)C)C(CN2CCOCC2)c2ccc(Cl)cc2)cc1 (stereo not drawn)	nt	nt	nt	7.3	7.1	9.6
O=C(Nc1ccc2c(c1)OCO2)c1ccc([N+](=O)[O-])cc1[N+](=O)[O-]	nt	nt	nt	3.6	3.4	1.7

Screening data deposited in PubChem BioAssay by several laboratories.
